BaF3 parental = counter-screen for JAK2V617F inhibitors: parental Ba/F3 viability inhibitors. CellTiter-Glo ATP luminescence. actives 1.1% (n = 220,000). inhibition, % at 5.6 µM;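 active = inhibition above a per-campaign cutoff, the mean inhibition of all tested compounds plus 3 SD, cut at about 27% in these data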;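 note: 0% = DMSO wells and 100% = JAK Inhibitor I control wells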
IEC-6 tox-1 = kills IEC-6 intestinal cells in KLF5 counter-screen; actives 0.78% (n = 290,000); inhibition, % at 5 µM; IEC-6 cytotoxicity, luminescence viability; in the data active = inhibition above about 22%;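 note: 0% = plate median of test compound wells and 100% = cytotoxic reference compound wells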
KLF5 inhibitor = kruppel-like factor 5 inhibition; DLD-1 KLF5 promoter-luciferase reporter, luminescence; inhibition, % at 5 µM; actives 0.23% (n = 290,000); AID 1700;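 active = inhibition above a per-plate limit of that plate's mean compound inhibition plus 3 SD, cut at about 60% in these data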;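 note: 0% = DMSO wells and 100% = LY294002 at 200 µM; higher means less KLF5 promoter-driven luciferase light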
Ba/F3 V617F tox = reduce viability of Ba/F3 cells dependent on JAK2V617F; Ba/F3 EpoR-JAK2V617F viability, ATP luminescence; inhibition, % at 5.6 µM; actives 1.1% (n = 220,000); AID 1446;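 active = inhibition above the campaign mean plus 3 SD over all tested compounds, cut at about 24% in these data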;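 note: cytokine-independent growth of Ba/F3 cells driven by EpoR plus mutant JAK2; 0% = DMSO-treated cells and 100% = JAK inhibitor I control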
APP transl inh = APP translation inhibition | SH-SY5Y APP 5'UTR-luciferase reporter, luminescence | inhibition, % at 2 µM | actives 0.82% (n = 190,000) | AID 1285;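 active = inhibition above a set limit, derived from the sample mean plus 3 SD, cut at about 45% in these data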
KLF5 inh confirm = KLF5 inhibition, confirmation assay; shares compounds with KLF5 inhibitor; DLD-1 KLF5 promoter firefly luciferase reporter, luminescence; inhibition, % at 4 µM; actives 79% (n = 610); AID 1834;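 active = inhibition above a set limit taken from the earlier primary screen, cut at about 63% in these data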;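 note: 0% = DMSO wells and 100% = LY294002 at 200 µM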
IEC-6 tox-2 = rat IEC-6 cytotoxicity, KLF5 inhibitor counter-screen | IEC-6 rat intestinal cells, viability luminescence | actives 56% (n = 610) | shares compounds with KLF5 inhibitor | AID 1905 | inhibition, % at 4 µM; in the data active = inhibition above about 23%;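 note: cells exposed to compounds for 48 hours before viability read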
Starred values were filed as active, the others as inactive; / = no result shown. An excerpt weighted towards active compounds, which were near 1.8% of everything screened.

SMILES	BaF3 parental	IEC-6 tox-1	KLF5 inhibitor	Ba/F3 V617F tox	APP transl inh	KLF5 inh confirm	IEC-6 tox-2
Nc1ncnc2c1ncn2[C@H]1C[C@H](O)[C@@H](COP(=O)(O)O)O1	11.1	-5.8	74.8*	6.2	11.2	-2.9	7.0
COc1ccc(NC(=O)Cn2nnc(C(=O)Nc3ccccc3C)c2N)cc1	3.9	5.7	-20.4	0.7	-0.9	/	/
Nc1cc(Cl)ccc1N1CCOCC1	3.0	0.0	-9.5	3.2	2.5	/	/
CC(=O)Nc1ccc(N(C(=O)c2ccco2)C(C(=O)NC2CCCCC2)c2ccccc2)cc1 (stereo not drawn)	/	2.3	-19.6	/	/	/	/
CCC(=O)NC(c1cccs1)c1ccc2cccnc2c1O (stereo not drawn)	58.7*	28.1*	78.1*	76.8*	85.3*	91.1*	81.4*
CC(C)(C)c1ccc(C(=O)NCCOc2ccccc2F)cc1	/	-7.3	65.0*	/	/	32.6	1.9
CCn1cc2nc(SCC(=O)Nc3ccc(OC)c(OC)c3)n(Cc3ccc(OC)cc3)c(=O)c2n1	/	0.8	-0.6	/	/	/	/
Cc1ccc(C(NC(=O)C(C)C)c2cc([N+](=O)[O-])c3cccnc3c2O)cc1 (stereo not drawn)	1.7	-2.1	-24.4	-6.5	1.8	/	/
COc1cccc(/C=N/Nc2nccnc2Cl)c1O	94.5*	6.9	104.0*	94.8*	51.0*	90.0*	-4.0
Cc1ccc(-c2csc(NC(=O)c3ccc(C)o3)n2)cc1	5.0	-6.7	-6.3	1.7	-12.9	/	/
Cn1c(N2CCN(C(c3ccccc3)c3ccccc3)CC2)nc2c1c(=O)[nH]c(=O)n2C	/	-3.3	0.4	/	/	/	/
CC(C)C(=O)Nc1c2c(nc3c1CCC3)CCCC2	10.1	0.4	-27.9	1.0	11.5	/	/
O=[N+]([O-])c1ccccc1S(=O)(=O)Nc1ccn(Cc2c(F)cccc2Cl)n1	/	4.6	-20.3	/	/	/	/
COc1ccc(OC)c2[nH]c(C(=O)N/N=C/c3ccccc3O)cc12	/	12.3	96.1*	/	/	90.5*	-3.8
CC(C)(C)c1ccc(C(=O)O/N=C(\N)c2ccccn2)cc1	/	-1.7	88.8*	/	/	96.1*	-12.3
O=C(COC(=O)C12CC3CC(CC(C3)C1)C2)Nc1nc2c(F)c(F)c(F)cc2s1	0.6	0.0	4.4	-2.6	-11.4	/	/
CC(C)CC(=O)NC(c1cccs1)c1ccc2cccnc2c1O (stereo not drawn)	74.8*	11.6	76.9*	64.7*	82.0*	86.2*	49.7*
COc1ccc(S(=O)(=O)Nc2ncccn2)cc1	/	-3.3	-25.6	/	/	/	/
CC(C)(CO)NCc1cccc(OCc2ccc(Cl)cc2)c1	4.4	-7.6	-10.9	2.6	-12.4	/	/
COc1cccc(C(=O)Nc2cc(C)nn2-c2ccccc2)c1OC	/	-4.5	-8.4	/	/	/	/
CC1=Nc2cc(C(=O)NCCCOC(C)C)ccc2Sc2ccc(C)cc21	70.9*	83.8*	74.2*	74.5*	95.2*	84.9*	59.3*
Cc1cccc(NC(=S)NC(=O)/C=C/c2ccco2)c1	78.0*	78.6*	74.0*	72.3*	61.7*	23.1	28.5*
Cc1ccc2occ(/C=N/NC(=O)c3ccccc3O)c(=O)c2c1	/	-11.0	63.9*	/	/	47.7	-5.7
O=C(COc1ccccc1Cl)N1CCCC1	0.7	6.7	-22.6	-3.1	-13.5	/	/
COc1ccc(C(=O)c2ccc(Cl)cc2)cc1	5.7	7.7	1.9	1.4	-2.1	/	/
SMILES	BaF3 parental	IEC-6 tox-1	KLF5 inhibitor	Ba/F3 V617F tox	APP transl inh	KLF5 inh confirm	IEC-6 tox-2
CCN1C=CC(=C2C(=O)c3ccccc3C2=O)C=C1	14.3	12.1	86.9*	5.9	69.8*	96.0*	8.8
CCCC(=O)N=c1sc2c(OC)ccc(OC)c2n1C	0.5	8.7	-11.5	-0.5	/	/	/
Cc1conc1NC(c1cccs1)c1ccc2cccnc2c1O (stereo not drawn)	82.7*	7.4	69.8*	97.3*	38.9	23.2	5.1
c1cc2c(cc1C1=NNC(=NC3CC3)SC1)OCCO2	11.7	4.0	79.3*	9.1	51.0*	102.1*	30.3*
CCOc1cc(Br)cc(/C=N/NC(=O)c2cccnc2)c1O	/	-0.6	100.1*	/	/	94.5*	-3.3
COc1c(Br)cc(Br)cc1/C=N/NC(=O)c1cccnc1	/	13.2	-8.6	/	/	/	/
CC(=O)N(Cc1ccc(F)cc1)C1=C(NCCc2ccccc2)C(=O)c2ccccc2C1=O	7.1	54.2*	78.8*	6.7	44.5	4.6	-5.0
